In all, about 69,000 compounds went through this assay and about 8,600 (12%) showed an effect of 50% or more. Only a selection was taken, and strong results are over-represented in it overall.

54 molecules from ChEMBL document CHEMBL4513216, “Probing the Open Global Health Chemical Diversity Library for Multistage-Active Starting Points for Next-Generation Antimalarials” (ACS Infect Dis, 2020) can be followed below.

The assay relates to Plasmodium berghei. The experiment in a line: Screen against P. berghei liver stage (PbLuc), transformed with Luciferase, at 10uM. In kind it is functional, HepG2. To be noted: tested at 10 uM.
`c1cnnc(N2CCCC2CNCc2cccs2)c1` (centres undefined): the INHIBITION worked out at 19.5%.

Consider `CCC(C)c1csc(NC(=O)Cc2csc(-c3nnc[nH]3)n2)n1` (centres undefined), for which the INHIBITION stood at 93.4%.

In the case of `Cc1cccc(CN2CCc3ncnc(N4CCOCC4)c3CC2)n1`, the INHIBITION is given as -9.86%.

As to `CN(CC(C)(C)O)C1CCCN(Cc2noc(C3CC3)n2)C1` (centres undefined), the INHIBITION stood at 25.1%.

`COc1ccc(CNC(=O)Nc2cccnc2OC)cc1O`: the INHIBITION came to 9.54%.

Regarding `Nc1nccc(C2CCN(c3cnccn3)C2)n1` (centres undefined), the INHIBITION is 30.5%.

Turning to `CN(CC1CC1)S(=O)(=O)c1ccc(C(F)(F)F)cc1C#N`, the INHIBITION worked out at 47.2%.

On to `Cc1cnn(CC2CCCCN2C(=O)Cc2c(C)noc2C)c1` (centres undefined), for which the INHIBITION amounted to 8.53%.

Consider `CCc1nnc(CN2CCC3(CC2)Nc2ccccc2NC3=O)o1`, for which the INHIBITION amounted to 18.2%.

For the molecule `Cc1nn(C)c(C)c1C1CCCN1c1ncnc2sccc12` (centres undefined), the INHIBITION worked out at 70.5%.

`Cc1ccc(Cn2ccc(NS(C)(=O)=O)n2)cc1`: the INHIBITION is -36.5%.

With `Cc1ccc2[nH]c(C3CCN(C)CC3)nc2c1`, the INHIBITION was -17.9%.

Take `CCCC(C)CN1CCC(n2cc(CCCO)nn2)CC1` (centres undefined): the INHIBITION is reported as 13.7%.

Regarding `CC(=O)Nc1ccc(CNC(=O)CNCc2snnc2C)cc1`, the INHIBITION came to 52.2%.

As for `Cc1cc(C(=O)N2CCCCC2c2nc3cc(F)ccc3[nH]2)no1` (centres undefined), the INHIBITION was 4.97%.

Consider `O=C([C@H]1CCCN1)N1CC2(CCNCC2)c2cc(Cl)ccc21`, for which the INHIBITION came to 58.3%.

In the case of `CC(C)NC(=O)[C@@H](NC(=O)N1CCN(c2ccc(Cl)cc2)CC1)C(C)C`, the INHIBITION was 65.5%.

In the case of `COc1ccc(-n2cnnc2SCCC#N)cn1`, the INHIBITION is recorded as 33.4%.

For `c1c2c(nn1CC1CCOCC1)C(CNC1CCOCC1)OCC2` (centres undefined), the INHIBITION was -44.2%.

Regarding `CC(C)c1nccn1-c1cccc(C2CCCN(S(=O)(=O)N(C)C)C2)n1` (centres undefined), the INHIBITION worked out at 50.1%.

Regarding `CN(Cc1cccnc1)[C@@H]1CN(C(=O)c2ccno2)[C@@H]2CCCO[C@H]12`, the INHIBITION is given as 50.3%.

Regarding `c1csc(-c2noc(CCCN3CCCC3Cn3cccn3)n2)c1` (centres undefined), the INHIBITION turned out to be 39.8%.

In the case of `CC(C)(CCS(C)(=O)=O)CNC(=O)NC1CCCC1(C)C` (centres undefined), the INHIBITION turned out to be -21.9%.

As for `COc1ccc(F)c(-c2ccnc(N)c2)c1`, the INHIBITION is on record as 1.95%.

For the molecule `CC(c1ccccc1)n1cc2nc(N(C)C)[nH]cc-2c1=O` (centres undefined), the INHIBITION is 15.7%.

For `Cc1cc(Nc2ncccn2)nc(C2CCCN(CCO)C2)n1` (centres undefined), the INHIBITION was -3.94%.

`CNC(=O)N1Cc2cc(F)ccc2C2(CCN(C)CC2)C1`: the INHIBITION was 21.6%.

On to `COc1ccc(OC)c(C2c3c(n[nH]c3C)N=C3COC(=O)C32)c1` (centres undefined), for which the INHIBITION stood at -15%.

`Cc1nc(N2CCN(C)CC2)ncc1C(=O)N1CCCCCC1`: the INHIBITION is 51.7%.

Turning to `Cc1ccc(-c2noc(CN3CCc4cncnc4C3)n2)cc1`, the INHIBITION is listed as 38.6%.

Consider `Cc1cc(NC(=O)C(C)Cn2cncn2)no1` (centres undefined), for which the INHIBITION came to -1.445%.

As to `Cc1ncc(C(=O)N2CCCC(C(=O)c3nccn3C)C2)c(O)n1` (centres undefined), the INHIBITION worked out at -6.01%.

With `O=C(Nc1ccccc1)C1CN(Cc2ccsc2)CC12CCOCC2` (centres undefined), the INHIBITION is given as -3.12%.

With `COc1ccccc1OC1CN(c2ccncc2)C1`, the INHIBITION is 38.8%.

Turning to `CC(C)N1CCCC(C(=O)N2CCc3c(nc(CC4CC4)[nH]c3=O)C2)C1` (centres undefined), the INHIBITION was found to be 26.9%.

Consider `CC(C)CN1CC2(CCN(C(=O)C(O)c3cccc(Cl)c3)CC2)CC1=O` (centres undefined), for which the INHIBITION worked out at -28.9%.

As to `COc1ccc2c(=O)n(CC3CC3)ccc2c1OC`, the INHIBITION was 6.28%.

Turning to `CCc1ccc(C(=O)NCc2cccc(S(=O)(=O)NC)c2)o1`, the INHIBITION is recorded as -14%.

In the case of `O=C(Cn1nc(C(F)(F)F)c(Cl)c1C1CC1)NN1CCOCC1`, the INHIBITION turned out to be -3.11%.

In the case of `Cc1c(CN2C[C@H](O)[C@@H](N3CCOCC3)C2)[nH]c2ccc(F)cc12`, the INHIBITION is on record as 63.1%.

`CN(C)CCN(C)C(=O)Cn1cccc2cc(-c3ccc(F)cc3)nc1-2`: the INHIBITION is listed as 26.7%.

Consider `CCC(CO)N(Cc1ccsc1)Cc1ccccc1C#N` (centres undefined), for which the INHIBITION is reported as 37.6%.

Turning to `CN(Cc1cccs1)C(=O)CN1CCCCC1Cn1cncn1` (centres undefined), the INHIBITION is listed as 59.3%.

`CN(C)S(=O)(=O)N1C[C@H]2CCC[C@@]2(COCc2ccccn2)C1`: the INHIBITION is listed as 31.9%.

For `Cc1ccccc1CNC(=O)N1C[C@@H]2C[C@H](C(=O)N(C)C)[C@H](C1)O2`, the INHIBITION is listed as 5.63%.

With `COc1ncccc1CNCc1cnc(N2CCOCC2)nc1`, the INHIBITION was -65%.

For `c1cnn(CCCO[C@@H]2CN(C3CCOCC3)[C@@H]3CCCO[C@@H]32)c1`, the INHIBITION came to -40.9%.

For `N#Cc1ccccc1CN1CCC(c2nccn2CC(N)=O)CC1`, the INHIBITION was -15.3%.

Turning to `COc1ncc(CN(CCN(C)C)Cc2ccc(C)s2)cn1`, the INHIBITION is 63.8%.

For `CC(C)n1cc(C(=O)NCC(CO)Cc2cccs2)cn1` (centres undefined), the INHIBITION is on record as 5.78%.

Regarding `Cc1nnc2n1CCN(Cc1csc(-c3ncccn3)n1)C2`, the INHIBITION was found to be 26.4%.

As to `O=c1occ(CN2CCOCC2)c(O)c1CN1CCOCC1`, the INHIBITION was 3.19%.

For the molecule `O=S(=O)(N1CCCC1)N1CCCCC1CCc1ccccc1` (centres undefined), the INHIBITION was 31.8%.

Consider `CCn1ncc(CN(C)C(=O)c2ccn(C)n2)c1C`, for which the INHIBITION was 30%.
